Measured values reported in PubChem BioAssay AID1159580 (chemical genetic matrix, 2015).
Values joined by “and” are separate entries in the source; they are usually repeats but may differ in a detail not shown here. Equal entries are not always repeated. In all, about 5,500 compounds went through this assay and about 2,000 (36%) were called active. Another 18% or so got no clear call; they are omitted. Cut-off read from the data, not from the text of the source: active = normalized growth mostly below about 0.91 (no sharp cut-off); inconclusive = no clear call, values can overlap the other calls; inactive = mostly above about 0.92. This is one part of the list.

Assay: chemical genetic growth profiling, strain panel (AID 1159580);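 note: tested at 20 µM; growth read once vehicle control cultures reached saturation at 30 °C; 1 = growth at the plate median or of vehicle wells; lower values mean less growth of the strain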
Conditions: S. cerevisiae deletion strains, growth OD

Measured: normalized growth

CNC(Cc1c[nH]c2ccccc12)C(=O)O (stereo not drawn)
inactive: locus YAL013W, strain DEP1, stronger effect = lower value 0.988 | locus YAL021C, strain ccr4, stronger effect = lower value 0.972 | locus YAL026C, strain drs2, stronger effect = lower value 0.982 | locus YAL030W, strain snc1, stronger effect = lower value 0.974 | locus YBL061C, strain skt5, stronger effect = lower value 0.986 | locus YBR009C, strain hhf1, stronger effect = lower value 0.976 | locus YBR021W, strain FUR4, stronger effect = lower value 1 | locus YBR023C, strain chs3, stronger effect = lower value 0.994 | locus YBR171W, strain sec66, stronger effect = lower value 0.986 | locus YBR229C, strain ROT2, stronger effect = lower value 0.959 | locus YBR231C, strain swc5, stronger effect = lower value 1 | locus YBR279W, strain paf1, stronger effect = lower value 0.997 | locus YCL011C, strain gbp2, stronger effect = lower value 0.985 | locus YCL016C, strain dcc1, stronger effect = lower value 0.976 | locus YCL029C, strain bik1, stronger effect = lower value 0.996 | locus YCL061C, strain MRC1, stronger effect = lower value 0.983 | locus YCL069W, strain vba3, stronger effect = lower value 0.977 | locus YCR088W, strain abp1, stronger effect = lower value 0.991 | locus YDL005C, strain med2, stronger effect = lower value 0.975 | locus YDL035C, strain GPR1, stronger effect = lower value 0.931 | locus YDL040C, strain nat1, stronger effect = lower value 0.976 | locus YDL074C, strain BRE1, stronger effect = lower value 0.981 | locus YDL101C, strain DUN1, stronger effect = lower value 0.982 | locus YDL134C, strain PPH21, stronger effect = lower value 0.972 | locus YDL185W, strain tfp1, stronger effect = lower value 0.97 | locus YDL192W, strain arf1, stronger effect = lower value 0.986 | locus YDR001C, strain nth1, stronger effect = lower value 0.976 | locus YDR069C, strain doa4, stronger effect = lower value 0.991 | locus YDR101C, strain arx1, stronger effect = lower value 1.04 | locus YDR137W, strain rgp1, stronger effect = lower value 1.01 | locus YDR159W, strain sac3, stronger effect = lower value 0.986 | locus YDR162C, strain NBP2, stronger effect = lower value 0.994 | locus YDR195W, strain ref2 0.944 | locus YDR297W, strain sur2, stronger effect = lower value 0.99 | locus YDR318W, strain mcm21, stronger effect = lower value 0.973 | locus YDR334W, strain swr1, stronger effect = lower value 0.983 | locus YDR335W, strain msn5, stronger effect = lower value 0.987 | locus YDR388W, stronger effect = lower value 0.989 | locus YDR392W, strain spt3, stronger effect = lower value 0.963 | locus YDR502C, strain sam2, stronger effect = lower value 0.992 | locus YEL003W, strain gim4, stronger effect = lower value 1 | locus YEL037C, strain rad23, stronger effect = lower value 0.978 | locus YEL061C, strain CIN8 (second series), stronger effect = lower value 0.976 | locus YEL061C, strain CIN8, stronger effect = lower value 0.987 | locus YER015W, strain faa2, stronger effect = lower value 0.986 | locus YER016W, strain bim1, stronger effect = lower value 0.988 | locus YER110C, stronger effect = lower value 0.99 | locus YER111C, strain swi4, stronger effect = lower value 0.988 | locus YER155C, strain BEM2 (second series), stronger effect = lower value 0.996 | locus YER155C, strain BEM2, stronger effect = lower value 1 | locus YER167W, strain BCK2, stronger effect = lower value 1.01 | locus YFR010W, strain ubp6, stronger effect = lower value 0.988 | locus YGL078C, strain dbp3, stronger effect = lower value 0.996 | locus YGL086W, strain mad1, stronger effect = lower value 1.02 | locus YGL167C, strain pmr1, stronger effect = lower value 0.971 | locus YGL173C, strain kem1, stronger effect = lower value 0.996 | locus YGL227W, strain vid30, stronger effect = lower value 0.988 | locus YGL240W, strain doc1, stronger effect = lower value 1 | locus YGL248W, strain PDE1, stronger effect = lower value 0.972 | locus YGL253W, strain hxk2, stronger effect = lower value 0.995 | locus YGR135W, strain pre9, stronger effect = lower value 0.973 | locus YGR252W, strain gcn5, stronger effect = lower value 0.929 | locus YHR013C, strain ard1, stronger effect = lower value 0.978 | locus YHR027C, strain rpn1, stronger effect = lower value 0.982 | locus YHR030C, strain SLT2, stronger effect = lower value 1 and 0.971 | locus YHR079C, strain IRE1 (second series), stronger effect = lower value 0.991 | locus YHR079C, strain IRE1, stronger effect = lower value 0.97 | locus YHR094C, strain hxt1, stronger effect = lower value 0.979 | locus YHR129C, strain ARP1, stronger effect = lower value 0.996 | locus YHR142W, strain chs7, stronger effect = lower value 0.986 | locus YHR200W, strain rpn10, stronger effect = lower value 0.986 | locus YIL066C, strain RNR3, stronger effect = lower value 0.973 | locus YIL073C, strain SPO22, stronger effect = lower value 0.977 | locus YIL125W, strain kgd1, stronger effect = lower value 0.994 | locus YIR030C, strain dcg1, stronger effect = lower value 0.997 | locus YJL092W, strain hpr5, stronger effect = lower value 0.977 | locus YJL095W, strain BCK1 (second series), stronger effect = lower value 0.981 | locus YJL095W, strain BCK1, stronger effect = lower value 0.973 and 1.05 | locus YJL115W, strain asf1, stronger effect = lower value 0.971 | locus YJL129C, strain trk1, stronger effect = lower value 0.971 | locus YJL134W, strain LCB3, stronger effect = lower value 0.985 | locus YJL154C, strain vps35, stronger effect = lower value 0.986 | locus YJL164C, strain tpk1, stronger effect = lower value 0.968 | locus YJL166W, strain qcr8, stronger effect = lower value 0.99 | locus YJL168C, strain set2, stronger effect = lower value 0.992 | locus YJL187C, strain SWE1 (second series), stronger effect = lower value 0.971 | locus YJL187C, strain SWE1, stronger effect = lower value 0.99 | locus YJR043C, strain POL32, stronger effect = lower value 0.974
